Only some compounds are listed: those with a hit (about 11% of all), similar ones and a draw of the others.
USP30 inh – inhibitors of human USP30 deubiquitinase; Q70CQ3; AID 1645860; purified USP30, Ub-rhodamine cleavage fluorescence; actives 5.3% (n = 47,000); inhibition, % at 25 µM
USP17 block – inhibitors of human USP17 deubiquitinase. A8MUK1. purified USP17, Ub-rhodamine cleavage fluorescence, 3 h. inhibition, % at 50 µM. actives 6.5% (n = 47,000)
USP28 inh – human USP28 deubiquitinase inhibition; Q96RU2; actives 3% (n = 47,000); inhibition, % at 25 µM; AID 1645857; purified USP28, Ub-rhodamine cleavage fluorescence, 30 min
Large screens that a line does not name were inactive. Rule as the data show it: active = inhibition above about 30%; inactive = the rest.

O=c1cc(-c2ccc(O)c(O)c2)oc2cc(O)cc(O)c12	USP30 inh 100.7, USP17 block 99.5, USP28 inh 98.8
COc1ccccc1NC(=O)COc1cc(CSc2ncccn2)ncc1OC	none
COc1ccc(CC(=O)Nc2ccc(-c3cn4ccsc4n3)cc2)cc1OC	none
CCN(CC)c1ccc2cc(C(=O)Nc3ccc(S(=O)(=O)N4CCOCC4)cc3)c(=N)oc2c1	none
COc1ccc(-c2ocnc2C(=O)Nc2cc(F)ccc2F)cc1	none
Cc1nn(-c2ccccc2)c2[nH]c(=O)c(CNCc3ccc(F)cc3)cc12	none
Cc1ccc(-n2c(=O)n(CC(=O)N3CCN(C)CC3)c3cccnc32)cc1	none
COc1cc(NC(=O)Cc2ccccc2)ccc1NC(=O)c1cc2ccccc2o1	USP30 inh 41, USP17 block 70
CCOc1ccc([C@@H]2c3c(C)nn(-c4ccccc4)c3NC(=O)[C@H]2NC(=O)c2cccc(C)c2)cc1	none
COc1cc(=O)n2c(c1C(=O)NCc1ccc(SC)cc1)CCCC2	none
Cc1cccc2sc(NC(=O)c3nnn(-c4ccc(F)cc4)n3)nc12	USP17 block 56
CCc1ccc(NC(=O)COC(=O)Cn2cnc3ccccc32)cc1	USP28 inh 32
CCOC(=O)c1cc2c(ccn2C)n1Cc1ccc(C#N)cc1	none
O=C(O)c1ccccc1C(=O)Nc1ccc(SC(C(=O)Nc2cccc(Cl)c2)c2ccccc2)cc1 (stereo unspecified)	USP17 block 51.3, USP28 inh 33.8
CCc1ccc(NC(=O)N2CC[C@@H]3CN(C)S(=O)(=O)[C@@H]3CC2)cc1	none
COc1cccc(C(=O)Nc2ccc(SC(C(=O)Nc3ccccc3)c3ccccc3)cc2)c1 (stereo unspecified)	none
Cn1c(NC(=O)c2ccc(Cl)cc2)c(-c2ccccc2)c(=O)c2ccccc21	none
Cc1ccccc1NC(=O)CN1C(=O)CC(c2ccccc2)S(=O)(=O)c2ccccc21 (stereo unspecified)	none
COc1cccc(Cn2cccc(S(=O)(=O)N3CCCC3)c2=O)c1	none
Cc1cccc(-c2nc3n(CC(=O)Nc4ccc(Cl)cc4)c(C)cc(=O)n3n2)c1	USP17 block 68.2
O=C(Cn1c(=O)n(CCC(=O)N2CCc3ccccc3C2)c(=O)c2ccccc21)NCc1ccccc1Cl	USP30 inh 52.7, USP17 block 76.7, USP28 inh 49.1
CC(C)(C)OC(=O)N1CCc2nnc(C3CCN(C(=O)c4ccccc4)CC3)n2CC1	none
Cc1ccccc1C(=O)Nc1ccc(Cc2ccc(NC(=O)c3ccccc3C)c(O)c2)cc1O	USP17 block 55
O=C(O)CC1(CC(=O)NCc2cccc(Cl)c2)CCCCC1	none
O=C(NCCO)c1sc2ccccc2c1C1CN(Cc2ccc3ncccc3c2)CCO1 (stereo unspecified)	none
Cn1cccc1C(=O)N1CCC(Oc2cc(N3CCCC3)ncn2)C1 (stereo unspecified)	none
Cc1ccccc1Cn1c(=O)n(CCCC(=O)N2CCc3ccccc3C2)c(=O)c2ccccc21	USP30 inh 47.4
FC(F)(F)c1cccc(-n2nnnc2CN2CCOCC2)c1	none
Cc1ccc(C(=O)Nc2c(-c3ccc4c(c3)OCO4)c(=O)c3ccccc3n2C)cc1	USP17 block 37.2, USP28 inh 45.6
Cc1ccccc1C(CC(=O)NCc1ccc2c(c1)OCO2)n1cccc1 (stereo unspecified)	none
COc1ccc(NC(=O)Cn2cc(C(=O)c3ccccc3)c(=O)c3cc(Cl)ccc32)cc1OC	none
CCOc1ccc(S(=O)(=O)Nc2ccc(-n3ncc(C#N)c3N)cc2)cc1	none (no result: USP30 inh, USP28 inh)
Cc1n[nH]c(C)c1N1C(=O)c2cccc3c(N4CCOCC4)ccc(c23)C1=O	none
CC(C)Oc1ccc(C(=O)Nc2nnc3n2CCCS3)cc1	none
Cc1cc(SCc2ncon2)c(C)cc1Cl	USP28 inh 69 (no result: USP17 block)
CC(C)c1cc(NCc2ccccc2F)n2nc(-c3cccnc3)nc2n1	none
CCOc1ccc(C2=NCCNC3=C2C(c2ccccc2)N(c2ccccc2)C3=O)cc1 (stereo unspecified)	USP30 inh 53.7
Cc1ccc(NC(=O)CSc2ncnc3c2sc2nc(-c4ccccc4)c4c(c23)CCC4)cc1	none
COc1cccc(CN2CCN(c3ccc(F)cc3)C2=O)c1	USP28 inh 40
Cc1ccccc1CNC(=O)Cn1c(=O)n(-c2ccccc2)c2ncccc21	USP17 block 47
O=S1(=O)C[C@H](NCCc2ccccc2F)[C@@H](S(=O)(=O)c2ccc(Cl)cc2)C1	none
Cc1cc(C)c(NC(=O)CCc2c[nH]c3ccccc23)c(Cl)c1	none
COc1cccc(C(=O)Nc2nc(-c3ccco3)c(-c3ccco3)s2)c1	USP17 block 44
Cc1cccc(NCc2cc(=O)n3c(C)csc3n2)c1C	none
Cc1ccc(Nc2nc3c(S(=O)(=O)c4ccccc4)nnn3c3ccccc23)c(C)c1	none
Cc1c(-c2noc(-c3ccccc3)n2)nnn1Cc1cccc(F)c1	none
Cc1cccc(NC(=O)c2ccc(C)c(C)c2)c1	USP28 inh 34
CCn1c(-c2nnc(SCC(=O)NCCc3nc4ccccc4[nH]3)o2)cc2ccccc21	USP17 block 92 (no result: USP30 inh, USP28 inh)
CN1C[C@@H](NC(=O)Nc2cccc(C#N)c2)C[C@H]1c1nc(-c2ccc(F)cc2)no1	none
COc1ccc(OC)c(/C=C(/C#N)c2nc(-c3ccc4c(c3)OCO4)cs2)c1	none
O=C(Nc1ccc2c(c1)OCO2)c1[nH]nc2c1CCc1ccccc1-2	USP17 block 65.6, USP28 inh 43.3
CCC(C(=O)N1CCC2(CC1)OCCO2)N1C(=O)CCn2nc(C)cc21 (stereo unspecified)	none
Cc1cccc(NC(=O)CN2C(=O)CC(c3ccccc3)S(=O)(=O)c3ccccc32)c1C (stereo unspecified)	USP17 block 51
O=S(=O)(c1ccccc1F)N1CCC(O)(CN2CCOCC2)C1 (stereo unspecified)	none
CCCCNC(=O)N1CCc2nc(NC)n(-c3ccccc3)c(=O)c2C1	none
COc1ccc(/C=C(\NC(=O)c2ccc(Br)cc2)C(=O)NCCc2c(C)[nH]c3ccccc23)cc1	USP30 inh 34
Cn1cc(-c2noc(C3CCN(S(=O)(=O)c4ccc(Cl)cc4)CC3)n2)ccc1=O	none
Cc1noc(-c2ccc(-n3ncc(C(=O)NCc4ccccc4C)c3C)nc2)n1	none
CC1(c2ccccc2)NC(=O)N(Cc2ncc(-c3ccc(Cl)cc3)o2)C1=O (stereo unspecified)	none
O=C(Nc1cnc(N2CCCC2)nc1)c1cccc(F)c1	none
Cc1cccc(NC(=O)Nc2nnc(CC(=O)NCc3ccccc3)s2)c1C	none
Cc1cc(=O)n2[nH]c(CNc3cccc(Cl)c3)nc2n1	none
Cc1cccc(N2CCN(C(=O)CCCCCn3c(=O)[nH]c4ccccc4c3=O)CC2C)c1 (stereo unspecified)	none
CCOc1ccccc1-c1nc(-c2cn(Cc3cccc(F)c3)nn2)no1	none
COc1ccc(NC(=O)Cn2cc(C(=O)c3ccc(Cl)cc3)c(=O)c3cc(F)ccc32)cc1	USP30 inh 39, USP17 block 31
COC(C)c1cccc(NC(=O)NCC(C)(O)c2ccc(C)o2)c1 (stereo unspecified)	none
COc1ccc(OC)c(S(=O)(=O)Nc2cccc(-c3nc4cccnc4s3)c2)c1	none

Source: PubChem BioAssay
